PubChem BioAssay (NCI)
This is part of a sample that, as a whole, favours compounds with a hit. Of some 79,000 tested, about 15% had one in any assay. Unmarked numbers belong to inactive results. Activity calls are given as the source filed them. Cut-off read from the data, not from the text of the source: active = growth inhibition above about 70%; inactive = the rest.

test: NCI Yeast Anticancer Drug Screen. Data for the mec2-1 strain (AID 157); details: S. cerevisiae mec2-1 strain, at 5.0 µM (retest, dose inferred, filed as 0.5), stronger effect = higher value
In short: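 Test agents were screened against the mec2-1 yeast strain, with defined DNA repair or cell cycle alteration. Growth was scored as inhibition against vehicle-only controls.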

Going from `CCCCCCCCCCCCCCCC1=NCCN1C` to `CCCCCCCCCCCCCCCCNCCCCCCCC(=O)O`, the growth inhibition falls from 9% to 4%.

First: C=CCNC(=O)c1ccccc1C(=O)O
Second: CSc1c(S(C)=O)c2ccccc2n1C (stereo not given)
The growth inhibition of the first is lower: 1% for the first, 22% for the second.

Compared with `O=C(Nc1ccc(Cl)cc1Cl)OC(Cn1cncn1)c1ccc(Cl)cc1Cl` (stereo not given), `Cc1ccc(C2(O)CC(c3ccc([N+](=O)[O-])o3)=NN2C(=O)COc2ccc(Cl)cc2)cc1` (stereo not given) is lower in growth inhibition: 67% for the first, 29% for the second.

Going from `CC1=C(C)CC2C(=O)C(C(O)CC(C)C)=CC(=O)C2C1` (stereo not given) to `CC1Cc2cc(O)c(O)cc2-c2cc(O)c(O)cc2CC1C` (stereo not given), the growth inhibition falls from -5% to -11%.

Going from `BrCc1ccccc1C[P+](c1ccccc1)(c1ccccc1)c1ccccc1` to `O=Cc1cc(-c2ccccc2)n(-c2ccccc2)c1-c1ccccc1`, the growth inhibition falls from 52% to 2%.

Compared with `Cc1cn(C(C#N)=C(C#N)C#N)c2ccccc12`, `N#CC1=C(N)OC(c2ccccc2)=C(C#N)C1c1ccccc1[N+](=O)[O-]` (stereo not given) is higher in growth inhibition: 6% for the first, 9% for the second.

First: O=C1OCCCOC(=O)c2cc(ccc2O)OCC#CC#CCOc2ccc(O)c1c2
Second: O=[N+]([O-])c1cc2ccc(O)cc2c2ccccc12
The growth inhibition of the first is higher: -4% for the first, -8% for the second.

Compared with `N#CI1OC(C(F)(F)F)(C(F)(F)F)c2ccccc21`, `C/C(=N/O)c1cccc(C(F)(F)F)c1` is lower in growth inhibition: 61% for the first, -50% for the second.

Going from `c1ccc2c(c1)[nH]c1c[n+]3c(c[n+]12)[nH]c1ccccc13` to `O=C(CBr)N1c2ccccc2Sc2ccc3ccccc3c21`, the growth inhibition rises from 8% to 49%.

Going from `COc1ccc(C2c3cc4c(cc3OC(C)(O)C2C)OCO4)cc1` (stereo not given) to `COc1ccc(/C=C/c2ccnnc2)c(OC)c1OC`, the growth inhibition falls from 8% to -3%.

First: CCO[Si](CC)(OCC)OCC
Second: CCC(C)(C)c1ccc(OCCO)c([N+](=O)[O-])c1
The growth inhibition of the first is lower: -6% for the first, 8% for the second.

Compared with `C/C=C(/CCC1NCCC2c3ccccc3NC12)[Si](C)(C)C` (stereo not given), `Cc1nn(C(=O)c2ccncc2)c(C)c1N=Nc1ccccc1[N+](=O)[O-]` is higher in growth inhibition: -5% for the first, 11% for the second.

First: CC(=O)Oc1ccc(/C=C/c2ccncc2)cc1
Second: O=c1c2ccccc2ncn1Cc1ccccc1[N+](=O)[O-]
The growth inhibition of the first is lower: -47% for the first, -2% for the second.

First: OC(c1ccccc1)(c1ccccc1)c1ccc[cH-]1.OC(c1ccccc1)(c1ccccc1)c1ccc[cH-]1.[Fe+2]
Second: NC(CSSCC(N)C(=O)Nc1ccc2ccccc2c1)C(=O)Nc1ccc2ccccc2c1 (stereo not given)
The growth inhibition of the first is lower: 3% for the first, 42% for the second.

First: O=C1C=CC(=O)N1c1ccc(Cl)cc1Br
Second: Nc1ccc2c(c1)[nH]c(=O)c1cc(Cl)c(Cl)cc12
The growth inhibition of the first is higher: 40% for the first, 27% for the second.

First: CNC(=S)/N=c1/sc([N+](=O)[O-])c(C)n1C
Second: CCCCCCN(S(=O)(=O)c1ccc([N+](=O)[O-])cc1)S(=O)(=O)c1ccc([N+](=O)[O-])cc1
The growth inhibition of the first is higher: -6% for the first, -105% for the second.

First: CCCCCCCCCCCCSC1=C(N)C(=O)c2ccccc2C1=O
Second: COC1CCCCC1C(=O)C(C#N)C1CCCCC1C1CCCCC1 (stereo not given)
The growth inhibition of the first is lower: 0% for the first, 3% for the second.

With `COc1cc2c(oc(=O)c3cc(C)cc(OC)c32)c2c(C3OC(C)C(O)C(C)(O)C3O)ccc(O)c12` (stereo not given) the growth inhibition was 72% (active).
With `Oc1c(Cl)cc(Cl)c(Cc2c(Cl)cc(Cl)c(O)c2Cl)c1Cl` the growth inhibition was 98% (active).
For `CC(C)(C)CC(C)(C)N[P+](NC(C)(C)CC(C)(C)C)(NC(C)(C)CC(C)(C)C)NC(C)(C)CC(C)(C)C`, the growth inhibition was 97% (active).
With `Cc1c(N)nc(C2CC(=O)N2CC(N)C(N)=O)nc1C(=O)NC(C(=O)NC(C)C(O)C(C)C(=O)NC(C(=O)NCCc1nc(-c2nc(C(=O)NCCNCC(C)O)cs2)cs1)C(C)O)C(OC1OC(CO)C(O)C(O)C1OC1OC(CO)C(O)C(OC(N)=O)C1O)c1cnc[nH]1` (stereo not given) the growth inhibition was 82% (active).
For `CCC[CH2][Ge]([CH2]CCC)([CH2]CCC)[O]C(=O)C(OC(C)=O)c1ccccc1` (stereo not given), the growth inhibition was 85% (active).
With `COCCOC1=C(Cl)C(=O)c2c(O)ccc(O)c2C1=O` the growth inhibition was 99% (active).
